Results filed as inconclusive are left out. Active and inactive are the calls of the source. Unless noted, calls follow the shape of the dose curve; as a rule, active = well fitted curve in the direction sought with a large enough effect in the repeat runs; inconclusive = weak or mixed curves; inactive = no such curve, though single readings can be large; an effect the other way counts as inactive or inconclusive.
Columns and labels:
[1] = qHTS assay for small molecules that induce genotoxicity in human embryonic kidney cells expressing luciferase-tagged ATAD5 (AID 651632); also: nearly all actives have a fitted effect of over 15% in size
Summary of the method: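 Quantitative HTS in HEK293T expressing luciferase-tagged ATAD5, whose levels rise upon DNA damage. Exposure ran 16 hr at 37C and 5% CO2, with luminescence read 30 min after Amplite addition at room temperature.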

[2] = qHTS assay for small molecule agonists of the p53 signaling pathway - cell viability (AID 651633; calls by dose curve;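 also: p53RE-bla HCT reporter cells with a stable beta-lactamase p53 reporter; series mostly up to about 83 µM; nearly all actives have a fitted effect of over 30% in size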)
Summary of the method: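 p53RE-bla cells, seeded at 4,000 per well and rested 5 h at 37 C/5% CO2, received compounds in DMSO for 16 h at 37 C. CellTiter-Glo was then added, and luminescence was read after 30 min at room temperature to gauge cytotoxicity.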

[3] = qHTS assay for small molecules that induce genotoxicity in human embryonic kidney cells expressing luciferase-tagged ATAD5 - cell viability (AID 651634; calls by dose curve; also: nearly all actives have a fitted effect of over 25% in size)
Summary of the method: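 After 15.5 hr incubation with compound at 37C, 5% CO2, HEK293T ATAD5-luciferase cells received CellTiter-Fluor reagent; fluorescence intensity was quantified following 30 min at 37C.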

[4] = qHTS assay for small molecule disruptors of the mitochondrial membrane potential - cell viability (AID 720634; calls by dose curve;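 also: human HepG2 liver cancer cells; series mostly up to about 83 µM; nearly all actives have a fitted effect of over 20% in size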)
Summary of the method: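 ATP-based luminescent viability readout (CellTiter-Glo, 30 min, room temperature) in HepG2 cells multiplexed with the m-MPI membrane potential dye; compound exposure lasted 1 hr at 37 C.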

[5] = qHTS assay to test for compound auto fluorescence at 590 nm (red) in HepG2 cells (AID 720674)
Summary of the method: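 Rose Bengal sodium served as the red fluorophore standard. HepG2 monolayers (overnight attachment, MEM with 10% FBS) were exposed to test compounds for 1 hr at 37 C and read at Ex 540/Em 590 nm.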

[6] = qHTS assay to test for compound auto fluorescence at 535 nm (green) in HepG2 cells (AID 720675)
[7] = qHTS assay to test for compound auto fluorescence at 460 nm (blue) in HEK293 cells (AID 720678)
Summary of the method: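 Intrinsic compound fluorescence is recorded in live HEK293 cultures after overnight incubation at 37C, 5% CO2, using excitation 405 nm and emission 460 nm. Values are referenced to triamterene.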

[8] = qHTS assay to test for compound auto fluorescence at 590 nm (red) in HEK293 cells (AID 720679)
Summary of the method: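 Red autofluorescence, HEK293 cells: 2,000 cells/well; attach 4-5 hr 37C; add 23 nL cpd or DMSO; incubate o/n 37C 5% CO2; read Ex540/Em590; Rose Bengal sodium reference.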

[9] = qHTS assay to test for compound auto fluorescence at 535 nm (green) in HEK293 cells (AID 720680)
[10] = qHTS assay to test for compound auto fluorescence at 460 nm (blue) in HEK293 cell free culture (AID 720681)
Summary of the method: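 Test compounds were pinned into cell-free culture medium (DMEM with 10% FBS) and fluorescence was read directly at Ex/Em 405/460 nm. Signals were expressed as fluorescence equivalents of triamterene, with DMSO vehicle as control.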

[11] = qHTS assay to test for compound auto fluorescence at 535 nm (green) in HEK293 cell free culture (AID 720682)
Summary of the method: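 Measurement is a direct plate read of green fluorescence (485 nm in, 535 nm out) after compound addition to serum-supplemented DMEM lacking cells, with fluorescein used to express intensities.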

[12] = qHTS assay to test for compound auto fluorescence at 590 nm (red) in HEK293 cell free culture (AID 720683)
Summary of the method: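 Tox21 10K library compounds were pinned into cell-free DMEM with 10% FBS and fluorescence was read at excitation 540 nm. Activity is expressed as Rose Bengal sodium equivalency.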

[13] = qHTS assay to test for compound auto fluorescence at 590 nm (red) in HepG2 cell free culture (AID 720684)
Summary of the method: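 Ex 540 / Em 590 nm read of compound in cell-free MEM (10% FBS). Rose Bengal sodium reference.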

[14] = qHTS assay to test for compound auto fluorescence at 460 nm (blue) in HepG2 cell free culture (AID 720685)
Summary of the method: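 Cell-free plates of MEM plus 10% FBS received 23 nL compound or DMSO vehicle; blue-channel (405/460 nm) intensity scored against triamterene as reference fluorophore.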

[15] = qHTS assay to test for compound auto fluorescence at 535 nm (green) in HepG2 cell free culture (AID 720686)
[16] = qHTS assay to test for compound auto fluorescence at 460 nm (blue) in HepG2 cells (AID 720687)
Summary of the method: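 Cells (2,000/well in MEM with 10% FBS) attached overnight at 37 C, then were exposed to compound or DMSO for 1 hr at 37 C, 5% CO2. Fluorescence read at Ex/Em 405/460 nm, expressed as triamterene-equivalent signal.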

[17] = molecular target: Glucocorticoid receptor (Homo sapiens) (UniProt P04150); assay: qHTS assay to identify small molecule agonists of the glucocorticoid receptor (GR) signaling pathway (AID 720691; active = well fitted activation curve with a large enough effect in the signal ratio in the repeat runs, not every such curve was filed as active; the % refers to the signal ratio)
Summary of the method: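 Cells: GR-bla HeLa, endogenous GR with stably integrated GRE-beta-lactamase reporter. Treatment 18 h, 37 C, compounds delivered in DMSO. Detection via LiveBLAzer B/G FRET substrate, 2 h RT, fluorescence intensity.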

[18] = qHTS assay for small molecule disruptors of the mitochondrial membrane potential (AID 720635)
Summary of the method: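 HepG2 cells (2,000/well) attached overnight at 37C, then took compound for 1 hr at 37C, 5% CO2. Mito-MPS dye was added for 30 min; fluorescence was read at 490/535 nm (monomers) and 540/590 nm (aggregates).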

[19] = molecular target: Glucocorticoid receptor (Homo sapiens) (UniProt P04150); assay: qHTS assay to identify small molecule antagonists of the glucocorticoid receptor (GR) signaling pathway (AID 720692; active = well fitted inhibition curve with a large enough effect in the signal ratio in the repeat runs, not every such curve was filed as active; the % refers to the signal ratio)
Summary of the method: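 Quantitative HTS in antagonist format: HeLa cells expressing endogenous GR and a stably integrated GRE-bla reporter, stimulated with 5 nM dexamethasone (final) alongside test compounds for 18 h.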
% is scaled to controls: 0 for no effect and ±100 for the full control effect.

Sequence of Glucocorticoid receptor (Homo sapiens) (P04150 whole entry, looked up): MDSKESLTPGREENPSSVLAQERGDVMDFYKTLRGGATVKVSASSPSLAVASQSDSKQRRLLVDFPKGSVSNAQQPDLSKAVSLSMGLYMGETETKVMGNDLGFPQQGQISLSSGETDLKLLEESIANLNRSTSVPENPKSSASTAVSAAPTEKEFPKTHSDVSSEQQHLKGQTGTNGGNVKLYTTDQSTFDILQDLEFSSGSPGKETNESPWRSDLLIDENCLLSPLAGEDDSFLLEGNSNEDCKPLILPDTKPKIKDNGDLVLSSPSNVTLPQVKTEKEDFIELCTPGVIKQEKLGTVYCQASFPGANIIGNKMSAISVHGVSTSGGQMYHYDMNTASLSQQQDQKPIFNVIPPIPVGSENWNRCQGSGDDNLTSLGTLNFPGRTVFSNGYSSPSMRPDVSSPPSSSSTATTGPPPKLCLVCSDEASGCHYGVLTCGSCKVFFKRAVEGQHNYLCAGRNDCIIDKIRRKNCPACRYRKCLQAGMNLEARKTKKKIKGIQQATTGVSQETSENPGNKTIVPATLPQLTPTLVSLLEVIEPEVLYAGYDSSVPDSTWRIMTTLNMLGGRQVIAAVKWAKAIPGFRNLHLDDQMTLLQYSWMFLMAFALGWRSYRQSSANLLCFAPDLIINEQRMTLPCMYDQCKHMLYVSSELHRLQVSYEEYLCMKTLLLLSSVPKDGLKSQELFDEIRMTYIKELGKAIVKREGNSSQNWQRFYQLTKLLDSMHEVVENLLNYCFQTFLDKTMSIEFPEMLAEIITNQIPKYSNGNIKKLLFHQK

N#CC1(N)CCCCC1
inactive: Potency [1] | outcome [2] | outcome [3] | outcome [4] | outcome [5] | outcome [6] | outcome [7] | outcome [8] | outcome [9] | outcome [10] | outcome [11] | outcome [12] | outcome [13] | outcome [14] | outcome [15] | outcome [16] | Potency [17]

CC(C)OCCO
inactive: outcome [2] | outcome [3] | outcome [4] | Potency [18] | outcome [5] | outcome [6] | outcome [7] | outcome [8] | outcome [9] | outcome [10] | outcome [11] | outcome [12] | outcome [13] | outcome [14] | outcome [15] | outcome [16] | Potency [17] | outcome [19]

CCCCCCCCS(=O)(=O)O
inactive: outcome [2] | outcome [3] | outcome [4] | Potency [18] | outcome [5] | outcome [6] | outcome [7] | outcome [8] | outcome [9] | outcome [10] | outcome [11] | outcome [12] | outcome [13] | outcome [14] | outcome [15] | outcome [16]

CC/C=C/CCCCCCCCCCOC(C)=O
inactive: Potency [1] | outcome [3] | outcome [4] | Potency [18] | outcome [5] | outcome [6] | outcome [7] | outcome [9] | outcome [10] | outcome [11] | outcome [12] | outcome [13] | outcome [14] | outcome [15] | outcome [16] | Potency [17] | outcome [19]

C=CCCCCCCCCCCCCCC
inactive: Potency [1] | outcome [2] | outcome [3] | outcome [4] | fluorescence, relative to Rose Bengal [5] -0.0589% [at 18.6 µM] | fluorescence, % of fluorescein control [6] -0.0523% [at 18.6 µM] | fluorescence, % of triamterene [7] 0.0937% [at 18.6 µM] | fluorescence, % of fluorescent control [8] 0.0885% [at 18.6 µM] | fluorescence, % of fluorescein [9] -0.003% [at 18.6 µM] | fluorescence, % of fluorescent control [10] 0.006% [at 18.6 µM] | activity change [11] 0.0547% [at 18.6 µM] | fluorescence, % of fluorescent control [12] -0.342% [at 18.6 µM] | fluorescence, % of Rose Bengal [13] 0.0019% [at 18.6 µM] | fluorescence, % of fluorescent control [14] -0.0168% [at 18.6 µM] | fluorescence, % of fluorescein control [15] 0.0254% [at 18.6 µM] | fluorescence, % of fluorescent control [16] 0.001% [at 18.6 µM] | Potency [17] | outcome [19]

N=C(N)N1CCc2ccccc2C1
inactive: Potency [1] | outcome [3] | outcome [4] | Potency [18] | outcome [6] | outcome [7] | outcome [8] | outcome [9] | outcome [10] | outcome [11] | outcome [12] | outcome [13] | outcome [14] | outcome [15] | outcome [16] | Potency [17] | outcome [19]

CC1=C(O)C(=O)CO1
inactive: Potency [1] | outcome [3] | outcome [4] | outcome [6] | outcome [7] | outcome [8] | outcome [9] | outcome [10] | outcome [11] | outcome [12] | outcome [13] | outcome [14] | outcome [15] | outcome [16]

CC(C)C(C)C
inactive: Potency [1] | outcome [2] | outcome [3] | outcome [4] | outcome [5] | outcome [6] | outcome [7] | outcome [8] | outcome [9] | outcome [10] | outcome [11] | outcome [12] | outcome [13] | outcome [14] | outcome [15] | outcome [16] | Potency [17] | outcome [19]
